BAZ2B inh – qHTS Assay for Inhibitors of BAZ2B | Potency, µM (series often up to 114 µM), without a hit: top-dose activity change, negative = inhibition, hits mostly inhibitors | hit rate 4.4% among 360,000 | AlphaScreen BAZ2B-H3K14Ac peptide displacement; further: on the % scale 0 is the no-effect control and ±100 the full control effect; nearly all actives have a fitted effect of over 60% in size
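In this displacement format the biotinylated H3(5-23) peptide acetylated at Lys14 serves as ligand at 50 nM, with BAZ2B at 50 nM in PBS pH 7.4 containing 0.01% Tween-20. Donor and acceptor beads are 10 ug/mL final.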
Sfp PPTase inh – qHTS Assay for Inhibitors of Bacillus subtilis Sfp phosphopantetheinyl transferase (PPTase); Biochemical Sfp PPTase activity, qHTS; Potency, µM, for inactives: largest response in the series, negative = inhibition, most hits filed as inhibitors; hit rate 3.5% among 310,000; AID 1490, 2009;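 further: the enzyme is Sfp with the accession as filed and its product quenches rhodamine fluorescence; 0% = enzyme reaction without inhibitor and -100% = no enzyme wells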
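Fluorescence-quenching assay: 15 nM Sfp-PPTase preincubated 15 min at room temperature with compound, then 5 uM rhodamine-CoA and 12.5 uM BHQ-2-labelled YbbR peptide added. Fluorescence (ex 525/em 598 nm) read at start and after 30 min; difference gives rate.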
JMJD2A Tudor – qHTS Assay for Inhibitors of JMJD2A-Tudor Domain | Lysine-specific demethylase 4A (Homo sapiens), O75164 | AlphaScreen JMJD2A-Tudor / H3K4me3 peptide binding | hit rate 4.4% among 390,000 | Potency, µM (series often up to 114 µM), without a hit: at the highest dose activity change, negative = inhibition, hits mostly inhibitors | AID 504339, 2011; further: on the % scale 0 is the no-effect control and ±100 the full control effect; nearly all actives have a fitted effect of over 50% in size
G9a inh – qHTS Assay for Inhibitors of Histone Lysine Methyltransferase G9a. G9a H3K9 monomethylation, AlphaScreen, 2 h. Potency, µM (doses to about 102 µM), for inactives: top-dose activity, negative = inhibition, actives largely listed as inhibitors. hit rate 8.8% among 350,000; further: on the % scale 0 is the no-effect control and ±100 the full control effect; nearly all actives have a fitted effect of over 75% in size
Target sequence (Q96KQ7 913-1193 limits assumed): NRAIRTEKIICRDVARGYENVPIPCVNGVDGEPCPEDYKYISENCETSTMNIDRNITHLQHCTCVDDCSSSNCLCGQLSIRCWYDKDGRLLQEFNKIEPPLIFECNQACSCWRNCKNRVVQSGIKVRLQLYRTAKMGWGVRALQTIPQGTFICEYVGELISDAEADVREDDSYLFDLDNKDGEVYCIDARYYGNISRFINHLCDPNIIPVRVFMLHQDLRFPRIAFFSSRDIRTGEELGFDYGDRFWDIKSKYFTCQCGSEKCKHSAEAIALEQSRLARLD
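Readings reflect AlphaScreen signal from monomethyl-H3K9 antibody detection. HMT at 20 nM; substrate b-H3K9 500 nM; cofactor SAM 20 uM; 2 h RT reaction; compounds tested as titrations in qHTS with 15 min preincubation.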
HP1b chromo inh – HTS for Inhibitors of HP1-beta Chromodomain Interactions with Methylated Histone Tails; AlphaScreen HP1-beta / biotin-H3K9me3 peptide binding; Potency, µM (doses to about 114 µM), for the others: top-dose activity change, negative = inhibition, most hits filed as inhibitors; hit rate 0.56% among 390,000; further: nearly all actives have a fitted effect of over 70% in size
Target sequence (P83916 whole entry, looked up): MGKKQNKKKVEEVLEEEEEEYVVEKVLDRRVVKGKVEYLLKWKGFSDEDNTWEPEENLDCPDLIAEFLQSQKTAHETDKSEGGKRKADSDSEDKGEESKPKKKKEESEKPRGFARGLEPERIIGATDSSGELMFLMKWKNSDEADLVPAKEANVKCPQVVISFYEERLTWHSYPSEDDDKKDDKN
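HP1-beta protein (50 nM final) preincubated 30 min at room temperature with biotinylated H3(1-18)K9me3 peptide (50 nM) in PBS pH 7.4, 0.01% Tween-20, then compound added for 30 min. AlphaScreen streptavidin donor/nickel chelate acceptor beads (10 ug/mL final), 30 min dark, luminescence read.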
* = called active by the depositor; ? = inconclusive; . = not tested or not shown; ! = a repeat was not active; [ ] = another dose, or the depositor's remark. An excerpt weighted towards active compounds, which were near 12% of everything screened. The call rests on the fitted dose curve; in most records, active means well fitted curve in the direction sought with a large enough effect; inconclusive means small, poorly fitted or top-dose-only effect, or another doubt; inactive means no such curve, though single readings can be large; an effect the other way counts as inactive or inconclusive. Potency means the concentration at half of the fitted maximal effect.

SMILES	BAZ2B inh	Sfp PPTase inh	JMJD2A Tudor	G9a inh	HP1b chromo inh
CCCCC12CN3CC(C)(CN(C1)C3c1ccccn1)C2=O (stereo not drawn)	8.9µM*	.	25µM*	0.63µM*	11%
c1ccc(-c2ccc(C(c3ccccc3)n3ccnc3)cc2)cc1 (stereo not drawn)	25µM*	?	25µM*	?	-28%
CC(C)C[C@H](NC(=O)[C@H](CC(C)C)NC(=O)[C@H](Cc1ccccc1)NC(=O)[C@@H](N)Cc1ccc(O)cc1)C(=O)N[C@@H](CCCN=C(N)N)C(=O)N[C@@H](CC(N)=O)C(=O)N1CCC[C@H]1C(=O)O	.	8%	.	.	.
Cc1[nH]n(-c2ccccc2)c(=O)c1C(c1cccc([N+](=O)[O-])c1O)c1c(C)[nH]n(-c2ccccc2)c1=O	32µM*	-5%	50µM*	45µM*	?
C/C(=N\NC(=S)Nc1ccccc1)c1c(O)n(C)c(=O)n(C)c1=O	-4%	28µM*	18µM*	1.3µM*	-8%
COC(=O)[C@@]1(OC)C[C@@H]2O[C@@]1(C)n1c3ccccc3c3c4c(c5c6ccccc6n2c5c31)C(=O)N(C)C4	.	10%	.	-4%[12.7 µM]	.
CC1=C(O)C(=O)C=C2C1=CC=C1[C@]2(C)CC[C@@]2(C)C3C[C@](C)(C(=O)O)CC[C@@]3(C)CC[C@@]12C (stereo partly drawn)	.	-99%	.	?	.
CC[C@@H](CO)Nc1nc(NCc2ccccc2)c2ncn(C(C)C)c2n1	.	.	.	-8%[59 µM]	.
C[S+](CC[C@H](N)C(=O)O)C[C@H]1O[C@@H](n2cnc3c(N)ncnc32)[C@H](O)[C@@H]1O (stereo partly drawn)	4%	?	13µM*	3.5µM*	9%
COC(=O)C1=C(c2cccc(OCc3ccccc3)c2)C[C@@H]2CC[C@H]1N2C(=O)NCc1ccc(N(C)C)cc1	10µM*	.	20µM*	-7%[2.33 µM]	?
O=C1N=C(N2CCCCC2)SC1=C1CCCCC1	-4%	-3%	3%	25µM*	36%
O=c1[nH]c(=O)n(-c2cccc(F)c2)c(O)c1/C=C1\C=Nc2ccccc21	7%	-10%	-1%	-12%	33%
CC(=O)OC1CC2C(C)(C)C(O)C=C[C@@]2(C)C2CC[C@]3(C)C(=CC(=O)OC3c3ccoc3)[C@]12C (stereo partly drawn)	.	-6%	.	-19%[2.33 µM]	.
CC1OC(C[N+](C)(C)C)CC1O (stereo not drawn)	14%	.	-8%	2%[59 µM]	17%
CC(C)[N+](C)(CCC(C(N)=O)(c1ccccc1)c1ccccc1)C(C)C	-18%	-74%	25µM*	-74%[2.33 µM]	?
c1ccc2sc(C3(N4CCCC4)CCCCC3)cc2c1	.	9%	.	-4%[59 µM]	.
CC(C)CC1C(C#N)=C(N)Oc2c1c(=O)oc1ccccc21 (stereo not drawn)	-1%	15%	45µM*	-70%	3%
C[C@@H]1OC=C2[C@@H](O)[C@H]3O[C@H]3C(=O)[C@@]23[C@H]1[C@H]1C2=C([C@@H](O)[C@H]4O[C@@H]4C2=O)[C@@H]3O[C@@H]1C	.	23%	.	.	.
Cc1cc(/C=C2\C(=O)NC(=O)N(c3ccc(Br)cc3)C2=O)c(C)n1-c1cc(C(=O)O)cc(C(=O)O)c1	56µM*	-2%	22µM*	20µM*	?
CCCc1cc2c(n1CCO)C(C)C1CN(C(=O)c3ccccc3)C(C)(C(=O)OC)C21 (stereo not drawn)	.	37%	.	.	.
CC1OC1P(=O)(O)O (stereo not drawn)	.	5%	.	25µM*!	.
C/C=C(/C)C(=O)O[C@H]1C(C)=C2C([C@@H]1OC(=O)CCCCCCC)[C@@](C)(OC(C)=O)C[C@@H](OC(=O)CCC)[C@@]1(O)[C@H]2OC(=O)[C@@]1(C)O (stereo partly drawn)	.	.	.	43%[12.7 µM]	.
Cc1[nH]nc2ccc(-c3cncc(OC[C@@H](N)Cc4c[nH]c5ccccc45)c3)cc12	.	.	35µM*	.	-36%
CCC(C)N1C(=O)NC(=O)C2(Cc3c(ccc4ccccc34)N(C)C2)C1=O (stereo not drawn)	?	-5%	-24%	1.8µM*	-37%
O=C(NC(Cc1cnc[nH]1)C(=O)O)c1ccccc1 (stereo not drawn)	-12%	-11%	-16%	?	14%
Cc1ccc(-n2c(O)c(/C=C/C=Nc3ccccc3)c(=O)[nH]c2=O)cc1	-4%	3%	-28%	?	35%
C=CC[N+](C)(C)c1ccc(CCC(=O)CCc2ccc([N+](C)(C)CC=C)cc2)cc1	-13%	.	-4%	16µM*	29%
